The panel holds about 79,000 compounds, 15% with a hit somewhere; the sample as a whole holds those more often. No stated cut-off is given here; in the data, active means growth inhibition above about 70%; inactive means the rest.
Columns and labels:
[1] = NCI Yeast Anticancer Drug Screen. Data for the rad50 strain (AID 155);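 further: 0% = growth of vehicle-only cultures of the same strain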; settings: S. cerevisiae rad50 strain growth inhibition; at 50.0 µM; stronger effect = higher value
Summary of the method: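 Vehicle-treated cultures provide the reference for the growth inhibition reported for compound-exposed, repair-deficient yeast.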

[2] = NCI Yeast Anticancer Drug Screen. Data for the mec2-1 strain (AID 157); settings: S. cerevisiae mec2-1 strain, at 50.0 µM, stronger effect = higher value
Summary of the method: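 Yeast mec2-1 mutant treated with compound. Readout: growth inhibition vs vehicle controls.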

[3] = NCI Yeast Anticancer Drug Screen. Data for the sgs1 mgt1 strain (AID 161);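 further: 0% = growth of cultures given vehicle only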; settings: S. cerevisiae sgs1 mgt1 strain, at 50.0 µM, stronger effect = higher value
Summary of the method: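 Read-out: growth inhibition vs vehicle controls. Cells: mutant yeast strain deficient in DNA damage repair.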

[4] = NCI Yeast Anticancer Drug Screen. Data for the cln2 rad14 strain (AID 165);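 further: 0% = growth equal to vehicle treated cultures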; settings: S. cerevisiae cln2 rad14 strain, at 50.0 µM, stronger effect = higher value
Summary of the method: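 cln2 rad14 yeast strain; compound exposure; growth inhibition read vs vehicle controls.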

[5] = NCI Yeast Anticancer Drug Screen. Data for the bub3 strain (AID 167); settings: S. cerevisiae bub3 mutant strain, at 50.0 µM, stronger effect = higher value
Summary of the method: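 Mutant yeast screening strain plus compound; vehicle-treated cultures serve as the 0% inhibition reference.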

[6] = NCI Yeast Anticancer Drug Screen. Data for the mlh1 rad18 strain (AID 175); settings: S. cerevisiae mlh1 rad18 strain growth inhibition; at 50.0 µM; stronger effect = higher value
Summary of the method: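 Yeast w/ defined DNA-repair lesions; compound exposure; growth vs vehicle controls → % inhibition.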

Measured: growth inhibition

CC(=O)Nc1ccc(S(=O)(=O)N/N=c2/sc3ccccc3n2C)cc1N
inactive: [1] -4.6% | [2] -2.7% | [3] -3.8% | [4] 15.2% | [5] -8.75% | [6] 3.2%

Cc1cc2c(c(S(=O)(=O)c3ccccc3[N+](=O)[O-])c1)NCCC2
inactive: [1] 2.95% | [2] -36% | [3] 3.3% | [4] -23.4% | [5] 14.8% | [6] -15.8%

O=C(O)CNCCO
inactive: [1] -0.35% | [2] 7.75% | [3] 6.65% | [4] 0% | [5] 22.2% | [6] -0.25%

CC1=C2N3C[C@@H](n4c(=O)n(C)c(=O)n43)C23CCC1n1c(=O)n(C)c(=O)n13
inactive: [1] -7.1% | [2] -0.85% | [3] 17.9% | [4] 7% | [5] -7.9% | [6] -9.95%

CCOC(=O)/C(Cc1ccc2c(c1)OCO2)=N\O
inactive: [1] -3.05% | [2] -16.1% | [3] -12.9% | [4] -2.25% | [5] 2.25% | [6] -1.1%

COc1ccc(C2CN=NN2c2ccc([N+](=O)[O-])cc2)cc1 (stereo not drawn)
inactive: [1] -18.4% | [2] -16.6% | [3] -9.15% | [4] 28.2% | [5] 46.1% | [6] -18%

COc1ccc(COCc2ccc(OC)cc2)cc1
inactive: [1] 4.55% | [2] -10.6% | [3] 8.7% | [4] -66.5% | [5] 13.8% | [6] 12.7%

c1ccc(-c2nc(-c3ccccc3)n3nc4c(c3c2-c2ccccc2)CCCCCC4)cc1
inactive: [1] -6.65% | [2] 5.65% | [3] -19.6% | [4] -8.55% | [5] -0.35% | [6] 0.2%

COc1cccc(NC(=O)Nc2ccccc2Cl)c1
inactive: [1] -13.2% | [2] 8.1% | [3] -3.25% | [4] -19.2% | [5] -1.3% | [6] -32.6%

OCCC1=CCC1
inactive: [1] 3.05% | [2] 20.9% | [3] -3.35% | [4] 29.6% | [5] 4.95% | [6] 5.4%

O=[N+]([O-])c1ccccc1S(=O)(=O)c1cc(Cl)cc2c1NCCC2
inactive: [1] 16.8% | [2] 0.15% | [3] 26.8% | [4] 9.15% | [5] 38.8% | [6] 30.9%

CN(C)Cc1cc(C(=O)/C=C/c2c(Cl)cccc2Cl)cc(CN(C)C)c1O
inactive: [1] -32% | [2] -17.6% | [3] -3% | [4] -31.2% | [5] -0.75% | [6] -18.9%

COc1ccc2c(c1)C(=O)N1CCOC1C2C(=O)O (stereo not drawn)
inactive: [1] 0.1% | [2] -31.8% | [3] -9.5% | [4] 11.3% | [5] -0.8% | [6] -30.3%

CCOC(=O)/C(C)=C1\N=C(c2ccccc2)OC(=NC2CCCCC2)N1C1CCCCC1
inactive: [1] 9.95% | [2] -4.8% | [3] 0.3% | [4] 17.9% | [5] -4.55% | [6] 8.1%

CCC(N)(C(=O)O)C(C)C (stereo not drawn)
inactive: [1] -25.7% | [2] -8.65% | [3] -12.1% | [4] -0.45% | [5] 8.4% | [6] -3.75%

CSc1nc(SC)c2cnn(C3OC(CO)C(O)C3O)c2n1 (stereo not drawn)
inactive: [1] 12% | [2] -1.1% | [3] 20.9% | [4] 3.25% | [5] 16.4% | [6] 33.4%

CC(=O)OC[C@@H](COC(=O)/C=C/c1ccc(O)cc1)OC1OC(CO)C(O)C(O)C1O (stereo partly drawn)
inactive: [1] -1.45% | [2] -37.2% | [3] -21.8% | [4] 1.7% | [5] -17.1% | [6] -1.8%

Cn1c(=O)c2conc2n(-c2ccc(Cl)cc2)c1=O
inactive: [1] 11.2% | [2] -0.1% | [3] -12.2% | [4] -19.9% | [5] 2.55% | [6] -3.25%

C=CCNC(=O)NCCCCC(NC(C)=O)C(=O)NCc1ccccc1 (stereo not drawn)
inactive: [1] -25.4% | [2] -18.4% | [3] -13.6% | [4] 2.35% | [5] -16.8% | [6] -10%

O=C(O)CCC(=O)Nc1cccc(C(F)(F)F)c1
inactive: [1] -5.9% | [2] 3.4% | [3] -3.15% | [4] -0.55% | [5] 15.2% | [6] 4.3%

NC(=O)CCC(Nc1c2ccccc2nc2ccccc12)C(=O)O (stereo not drawn)
inactive: [1] 23.1% | [2] 3.85% | [3] 15.7% | [4] 28.6% | [5] 1.4% | [6] 48.2%

CC1(C)Oc2ccc3ccccc3c2C(c2ccc(O)cc2)=C1c1ccccc1
inactive: [1] -51.5% | [2] -11% | [3] 5.2% | [4] 7.75% | [5] -3.1% | [6] -20.6%

CC(O)(C1CC1)C(C(=O)O)c1ccccc1 (stereo not drawn)
inactive: [1] -15.4% | [2] -6.85% | [3] 1.9% | [4] -26.7% | [5] 1.55% | [6] 10.6%

O=C(NNC(=S)S)c1ccncc1
inactive: [1] 7.5% | [2] 2.4% | [3] -1.2% | [4] -8.95% | [5] 11.7% | [6] 21.9%

N/N=C1/C(=O)N(c2ccc(S(N)(=O)=O)cc2)C(=O)C1C(=O)Nc1ccc(S(N)(=O)=O)cc1 (stereo not drawn)
inactive: [1] -4% | [2] 15.6% | [3] -0.9% | [4] 30.6% | [5] 0.25% | [6] 12.1%

O=C(Nc1ccccc1[N+](=O)[O-])Oc1ccc(-c2ccccc2)cc1
inactive: [1] 9.05% | [2] 5.75% | [3] 9.05% | [4] -7.65% | [5] 46.4% | [6] -28.9%

C=CCOCC(CCl)OC(=O)C(C)C (stereo not drawn)
inactive: [1] -4.95% | [2] -11.8% | [3] -13.3% | [4] -9.9% | [5] 0.7% | [6] -20.2%

CCOC(=O)C1=C(C)NC(=O)NC1c1ccc(OC)cc1OC (stereo not drawn)
inactive: [1] -2.15% | [2] -25.6% | [3] -11.7% | [4] 18.6% | [5] -18% | [6] -6.5%

CC#CC(C)(C)N(C)C
inactive: [1] -16.6% | [2] -8.45% | [3] -8.75% | [4] -21.4% | [5] 12.8% | [6] 14.1%

COc1ccccc1CC(C)N1CCCC1c1ccccc1 (stereo not drawn)
inactive: [1] -12.1% | [2] -6.8% | [3] -0.9% | [4] -41.6% | [5] 4.65% | [6] 3.4%

NCCc1ccc(O)c(O)c1
inactive: [1] -4.4% | [2] -4.2% | [3] -1.55% | [4] 4.25% | [5] -1.45% | [6] 1.85%

O=C(O)c1ccccc1/C=N\NC1=NCCN1
inactive: [1] -45.1% | [2] -13.4% | [3] -11.4% | [4] 12.7% | [5] -13.7% | [6] -6.35%

Fc1ccc(C(=C(c2ccc(F)cc2)c2ccc(F)cc2)c2ccc(F)cc2)cc1
inactive: [1] 45.5% | [2] -15.2% | [3] 36.9% | [4] 9.55% | [5] 0.1% | [6] 7%

C[N+]1(C)CCC(O)C(c2ccccc2)C1 (stereo not drawn)
inactive: [1] -8.9% | [2] -0.45% | [3] -3.5% | [4] -22.5% | [5] -8.1% | [6] -0.7%

c1ccc(COc2ccc3c(c2)CN(Cc2ccccc2)CO3)cc1
inactive: [1] -21.1% | [2] -28.9% | [3] 33.6% | [4] -18.6% | [5] 62.2% | [6] -9.1%

O=C(COc1ccc(Cl)cc1)NCCOC(=O)COc1ccc(Cl)cc1
inactive: [1] 37.5% | [2] 20.4% | [3] 12.2% | [4] 18.2% | [5] 21.3% | [6] 52.3%

NC(=O)N/N=C1\CCCCC12CCCCC2
inactive: [1] 4.3% | [2] 6.25% | [3] -4.9% | [4] -16.1% | [5] 2.2% | [6] -11.4%

CN(C)CCC(/C=C/c1ccccc1)=N\Nc1ccccc1
inactive: [1] 19.6% | [2] -14.9% | [3] -11.9% | [4] 5.5% | [5] -12.8% | [6] 36.5%

Source: PubChem BioAssay (NCI)
